# Measured values from PubChem BioAssay AID493026 (Johns Hopkins Ion Channel Center, 2011).
# Screen size: about 1,000 compounds; about 150 (15%) were called active.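 Rule for the calls: active = activity change at least 3 SD of negative controls below their mean in both duplicate wells; inactive = the rest.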 This excerpt belongs to a sample that is enriched for actives.
# Target: Potassium voltage-gated channel subfamily KQT member 1 (Homo sapiens) (UniProt P51787)
# Experiment: human KCNQ1 channel inhibition, counter-screen for KCNQ2 inhibitor project, cell-based, FluxOR thallium flux (AID 493026);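 note: CHO cells stably transfected with KCNQ1 and depolarized by potassium stimulus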;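 for activity change, negative = inhibition: peak minus minimum fluorescence over baseline after thallium addition; 0% = vehicle negative control and -100% = blank without thallium stimulus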
# Conditions: KCNQ1-expressing cells, FluxOR thallium flux fluorescence, at 10 µM; hits give low values
# Potassium voltage-gated channel subfamily KQT member 1 (Homo sapiens), sequence (P51787 whole entry, looked up): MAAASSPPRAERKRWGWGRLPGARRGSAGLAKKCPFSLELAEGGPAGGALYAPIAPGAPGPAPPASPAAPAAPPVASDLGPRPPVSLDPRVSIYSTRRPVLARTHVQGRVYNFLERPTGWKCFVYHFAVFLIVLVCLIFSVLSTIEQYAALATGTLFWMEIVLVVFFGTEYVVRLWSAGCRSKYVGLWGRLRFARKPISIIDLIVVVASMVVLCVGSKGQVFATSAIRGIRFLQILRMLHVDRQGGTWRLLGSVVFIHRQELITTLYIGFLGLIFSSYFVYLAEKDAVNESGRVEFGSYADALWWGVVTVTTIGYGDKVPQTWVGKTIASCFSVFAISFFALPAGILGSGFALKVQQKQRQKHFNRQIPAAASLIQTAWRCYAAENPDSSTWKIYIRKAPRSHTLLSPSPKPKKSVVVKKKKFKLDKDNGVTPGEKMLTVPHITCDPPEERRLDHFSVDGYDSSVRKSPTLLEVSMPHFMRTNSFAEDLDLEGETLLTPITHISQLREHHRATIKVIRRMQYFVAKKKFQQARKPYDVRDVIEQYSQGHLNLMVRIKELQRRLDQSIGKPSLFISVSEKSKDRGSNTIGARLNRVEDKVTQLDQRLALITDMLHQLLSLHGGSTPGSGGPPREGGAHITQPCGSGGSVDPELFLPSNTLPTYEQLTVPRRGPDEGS
row,Structure (SMILES),"activity change, negative = inhibition"
1,O=C(Nc1ccc(Cl)c(Cl)c1)N1CC=C(c2ccccc2)CC1,inactive
2,COC(=O)C1=C(C)N(C(C)c2ccccc2)C(=O)/C1=C\c1ccco1 (stereo unspecified),inactive
3,CCc1ccc(-c2nn(-c3ccccc3)cc2CSC(=N)N)cc1,-39.5% (active)
4,CC(C)[C@H](NC(=O)OCc1ccccc1)C(=O)OCc1ccccc1,inactive
5,COc1ccc(Cl)cc1NC(=O)CN(C)Cc1ccc(OC)c(OC)c1,inactive
6,Cc1ccccc1N1CCN(CC(=O)NCc2ccc(Cl)cc2)CC1,inactive
7,CC(C(=O)NCC1CCCCC1)N(C)Cc1cccc(Cl)c1 (stereo unspecified),-42.5% (active)
8,O=C(OCC(=O)N(CCc1ccccc1)Cc1ccccc1)c1ccccc1[N+](=O)[O-],inactive
9,CC(C)C(NC(=O)OCc1ccccc1)C(=O)OCC(=O)N1C(C)CCCC1C (stereo unspecified),inactive
10,Fc1ccc2[nH]c3c(N4CCSCC4)ncnc3c2c1,inactive
11,COc1ccc(CN(C)C(C)C(=O)NC2CCCc3ccccc32)cc1 (stereo unspecified),inactive
12,COc1cccc(COc2ccc(N(C)S(=O)(=O)c3ccccc3)cc2)c1,inactive
13,CCc1ccc2ncc(C(=O)c3ccccc3)c(N3CCOCC3)c2c1,inactive
14,CSCc1cc(N(C)C)nc(SCc2ccc(Cl)cc2Cl)n1,inactive
15,Cc1nc2ccccc2c(-c2ccccc2)c1C(=O)c1ccccc1,inactive
16,Cc1ccc(N2C(=O)C3C(c4ccccc4)(C2=O)C3(c2ccccc2)c2ccccc2)cc1 (stereo unspecified),inactive

row,Structure (SMILES),"activity change, negative = inhibition"
1,O=C(Nc1ccccc1Cl)/C(Cl)=C(\Cl)S(=O)c1ccccc1 (stereo unspecified),inactive
2,C=CS(=O)c1sc(Cl)c(N2CCOCC2)c1[N+](=O)[O-] (stereo unspecified),-35% (active)
3,CC(NC(=S)NNS(=O)(=O)c1ccc(C(C)(C)C)cc1)c1ccccc1 (stereo unspecified),inactive
4,Cc1ccccc1C(=O)Nc1ccccc1Sc1ccccc1,inactive
5,C=CCn1c(SCC(=O)/C(C#N)=C(\C)N)nc2sc(C)c(C)c2c1=O,inactive
6,Cc1ccc(C2=Nc3c(ccc4ccccc34)C(c3ccncc3)=NN2)cc1,inactive
7,Cc1ccc(C(C)C)cc1OCC(=O)Nc1ccccc1N1CCCC1,inactive
8,CCc1ccccc1NC(=O)/C(=C/c1ccccc1)c1ccccc1,-27% (active)
9,CCc1ccc(-c2cc(C(=O)NCc3ccco3)c3ccccc3n2)s1,inactive
10,CCOC(=O)N1CCC(N(CCOC)C(=O)Nc2ccc(C)c(C)c2)CC1,-30.5% (active)
11,Cc1cccc(C(=O)OC(C)C(=O)NC2CCCc3ccccc32)c1O (stereo unspecified),inactive
12,CC(C)N(C(=O)CSc1nc(COc2ccccc2)nc2ccccc12)C(C)C,-44% (active)
13,Cc1ccc(C(=O)c2c(NC(=O)c3ccccc3)sc(C)c2C)cc1,inactive
14,CN(Cc1ccccc1F)C(=O)C(Cc1ccccc1)NC(=O)c1ccccc1 (stereo unspecified),inactive
15,CCOC(=O)C(C)Sc1nc2ccccc2c(=O)n1CC1CCCCC1 (stereo unspecified),-33.5% (active)
